# From PubChem BioAssay (Tox21)
# Values joined by “and” are separate entries in the source; they are usually repeats but may differ in a detail not shown here. Equal values may be shown once. Records with an inconclusive call do not appear. A call without a number means that no potency is given here. More than one record can exist for a structure, and the calls need not agree. Active and inactive are the calls of the source. Calls come from the whole dose curve; as a rule, active = well fitted curve in the direction sought with a large enough effect in the repeat runs; inconclusive = weak or mixed curves; inactive = no such curve, though single readings can be large; an effect the other way counts as inactive or inconclusive.
# Experiments:
# [1] = qHTS RealTime-Glo MT Cell Viability Assay in HEK293 cells - 16 hour (AID 1224872); settings: RealTime-Glo luminescence; series mostly up to 76.8 µM; note: nearly all actives have a fitted effect of over 50% in size
# Method in brief: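 Reads taken at 0, 8, 16, 24, 32 and 40 h from the same wells. HEK293 cells (600/well) carried RealTime-Glo reagents from seeding, with compound added after a 5 h settle at 37 C.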
# [2] = qHTS RealTime-Glo MT Cell Viability Assay in HepG2 cells - 8 hour (AID 1224873); settings: RealTime-Glo luminescence; series mostly up to 76.8 µM; note: nearly all actives have a fitted effect of over 55% in size
# Method in brief: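 HepG2 cells (600/well) mixed with RealTime-Glo MT reagent, settled 5 h at 37 C/5% CO2 before compound addition. Nonlytic NanoLuc luminescence from viable-cell prosubstrate reduction read repeatedly during 40 h treatment at 37 C.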
# [3] = A CellTox Green Cytotoxicity Assay to monitor cytotoxicity in HEK293 cells - 24 hour (AID 1224875); settings: CellTox Green fluorescence; series mostly up to 76.8 µM; note: nearly all actives have a fitted effect of over 45% in size
# Method in brief: (§1)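 HEK293 cells premixed with CellTox Green dye were seeded at 600 cells/well and left 5 h at 37 C/5% CO2 before pin transfer of 23 nL compound in DMSO. Fluorescence from dye bound to dead-cell DNA was read during 40 h treatment.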
# [4] = A CellTox Green Cytotoxicity Assay to monitor cytotoxicity in HepG2 cells - 16 hour (AID 1224876); settings: CellTox Green fluorescence; series mostly up to 76.8 µM; note: nearly all actives have a fitted effect of over 45% in size
# Method in brief: (§2)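 HepG2 cells were seeded together with the CellTox Green dye at 600 cells/well, left 5 h at 37 C/5% CO2, then given compounds in DMSO. Fluorescence from dye bound to dead-cell DNA was read repeatedly over 40 h of treatment at 37 C.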
# [5] = qHTS RealTime-Glo MT Cell Viability Assay in HepG2 cells - 32 hour (AID 1224877); settings: RealTime-Glo luminescence; series mostly up to 76.8 µM; note: nearly all actives have a fitted effect of over 55% in size
# Method in brief: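 HepG2 suspension premixed with RealTime-Glo reagents is plated at 600 cells per well and left 5 h at 37 C/5% CO2. Compounds in DMSO then go in, and bioluminescence reflecting viable cell number is recorded over 40 h.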
# [6] = A CellTox Green Cytotoxicity Assay to monitor cytotoxicity in HepG2 cells - 24 hour (AID 1224878); settings: CellTox Green fluorescence; series mostly up to 76.8 µM; note: nearly all actives have a fitted effect of over 45% in size
# Method in brief: as §2
# [7] = qHTS RealTime-Glo MT Cell Viability Assay in HEK293 cells - 0 hour (AID 1224880); settings: RealTime-Glo luminescence; series mostly up to 76.8 µM; note: nearly all actives have a fitted effect of over 45% in size
# Method in brief: (§3)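 HEK293 cells mixed with RealTime-Glo reagents (NanoLuc plus cell-permeant prosubstrate) at 600 cells/well, preincubated 5 h at 37 C/5% CO2, then given 23 nL compound in DMSO. Nonlytic luminescence from viable cells was read at 0, 8, 16, 24, 32 and 40 h.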
# [8] = A CellTox Green Cytotoxicity Assay to monitor cytotoxicity in HEK293 cells - 32 hour (AID 1224881); settings: CellTox Green fluorescence; series mostly up to 76.8 µM; note: nearly all actives have a fitted effect of over 40% in size
# Method in brief: as §1
# [9] = A CellTox Green Cytotoxicity Assay to monitor cytotoxicity in HepG2 cells - 40 hour (AID 1224879); settings: CellTox Green fluorescence; series mostly up to 76.8 µM; note: nearly all actives have a fitted effect of over 40% in size
# Method in brief: as §2
# [10] = qHTS RealTime-Glo MT Cell Viability Assay in HEK293 cells - 40 hour (AID 1224874); settings: RealTime-Glo luminescence; max response: stronger effect = lower value; note: nearly all actives have a fitted effect of over 50% in size
# Method in brief: as §3
# Potency is the fitted concentration of half-maximal effect.
Compound,Potency [1],Potency [2],Potency [3],Potency [4],Potency [5],Potency [6],Potency [7],Potency [8],Potency [9],Potency [10],max response [10]
COc1ccc2nc(N)sc2c1,inactive,inactive,inactive,inactive,inactive,inactive,inactive,inactive,,,
O=C1OC2(c3ccccc31)c1cc(I)c(O)c(I)c1Oc1c2cc(I)c(O)c1I,49.1 µM (active) and inactive,39 µM (active),12 µM (active) [middle of 4 runs],11.8 µM (active) [middle of 4 runs],39 µM (active) and 24.8 µM (active) and 29.8 µM (active),13.3 µM (active) [middle of 4 runs],5.56 µM (active) [middle of 4 runs],11.8 µM (active) [middle of 4 runs],13.3 µM (active) [middle of 4 runs],,
C=C[C@H]1CN2CC[C@H]1C[C@H]2[C@H](O)c1ccnc2ccc(OC)cc12,inactive,inactive,inactive,inactive,inactive,inactive,inactive,inactive,inactive,,
C=CC(C)(O)CCC=C(C)C (stereo unspecified),inactive,inactive,inactive,inactive,inactive,inactive,inactive,inactive,,,
c1ccc2c(c1)ccc1cc3c(ccc4ccccc43)cc12,inactive,inactive,inactive,inactive,inactive,inactive,inactive,inactive,,,
Nc1ccc(O)c(N)c1,inactive,inactive,inactive,inactive,inactive,inactive,,inactive,,,
CC(=O)Oc1ccc(C(c2ccc(OC(C)=O)cc2)c2ccccn2)cc1,inactive,inactive,inactive,inactive,inactive,inactive,,inactive,inactive,,
c1ccc2ncccc2c1,inactive,inactive,inactive,inactive,inactive,inactive,inactive,inactive,inactive,,
COc1ccc(-c2coc3cc(O)cc(O)c3c2=O)cc1,,inactive,inactive,,inactive,,inactive,inactive,,49.4 µM (active),
CC1(C)OC(=O)NC1=O,inactive,inactive,inactive,inactive,inactive,inactive,inactive,inactive,,,
Cc1ccc(C(C)(C)C)cc1,inactive,inactive,inactive,inactive,inactive,inactive,inactive,inactive,inactive,,
CC(=O)O[C@]1(C(C)=O)CC[C@H]2[C@@H]3C=C(C)C4=CC(=O)CC[C@]4(C)[C@H]3CC[C@@]21C,,inactive,inactive,inactive,inactive,inactive,5.49 µM (active) and 2.68 µM (active),inactive,inactive,19.5 µM (active) and 10.7 µM (active),
O=C(O)CCCC(=O)O,inactive,inactive,inactive,inactive,inactive,inactive,inactive,inactive,,,
CC(=O)[C@H]1CC[C@H]2[C@@H]3CC=C4C[C@@H](O)CC[C@]4(C)[C@H]3CC[C@]12C,inactive,inactive,inactive,inactive,inactive,inactive,inactive,inactive,inactive,,
Cc1ccc([N+](=O)[O-])c(C)c1,38.9 µM (active) and inactive,inactive,inactive,inactive,inactive,inactive,inactive,30.9 µM (active) and inactive,17.4 µM (active) and inactive,,
CN1CCOCC1,inactive,inactive,inactive,inactive,inactive,inactive,inactive,inactive,,,
CN(C)/N=N/c1nc[nH]c1C(N)=O,inactive,inactive,inactive,inactive,inactive,inactive,inactive,inactive,inactive,,
CCCCCC1C(=O)CCC1CC(=O)OC (stereo unspecified),inactive,inactive,inactive,inactive,inactive,inactive,inactive,inactive,inactive,,
Nc1cc([N+](=O)[O-])ccc1C(=O)O,inactive,inactive,inactive,inactive,inactive,inactive,inactive,inactive,,,
C=C1C[C@H]2[C@@H]3C=C(C)C4=CC(=O)CC[C@]4(C)[C@H]3CC[C@]2(C)[C@@]1(OC(C)=O)C(C)=O,,inactive,inactive,inactive,inactive,inactive,,inactive,inactive,,

Compound,Potency [1],Potency [2],Potency [3],Potency [4],Potency [5],Potency [6],Potency [7],Potency [8],Potency [9],Potency [10],max response [10]
CC(C)(C)c1cccc(C(C)(C)C)c1O,38 µM (active) and inactive,inactive,,inactive,inactive,inactive,inactive,53.7 µM (active) and inactive,,,
CCCCCCCCCCCCO,inactive,inactive,inactive,inactive,inactive,inactive,inactive,inactive,,,
C=C[Si](OCCOC)(OCCOC)OCCOC,inactive,inactive,inactive,inactive,inactive,inactive,inactive,inactive,inactive,,
Cc1ccc(N)c([N+](=O)[O-])c1,inactive,inactive,inactive,inactive,inactive,inactive,inactive,inactive,inactive,,
CNC[C@H](O)c1ccc(O)c(O)c1,inactive,inactive,inactive,inactive,inactive,inactive,inactive,inactive,inactive,,
Nc1ccc2c(O)cc(S(=O)(=O)O)cc2c1,inactive,inactive,inactive,inactive,inactive,inactive,inactive,inactive,,,
O=C(O)CCCCCCCCCCCC(=O)O,inactive,inactive,inactive,inactive,inactive,inactive,inactive,inactive,48.2 µM (active) and inactive,,
C[C@]12CC[C@@H]3c4ccc(O)cc4CC[C@H]3[C@@H]1CC[C@H]2O,,inactive,inactive,inactive,inactive,inactive,inactive,inactive,9.94 µM (active) and 34.7 µM (active),5.59 µM (active) and 15.5 µM (active),
Oc1ccc(C(c2ccc(O)cc2)C(Cl)(Cl)Cl)cc1,,inactive,inactive,inactive,inactive,inactive,inactive,inactive,inactive,34.5 µM (active),
CC1(C)NC(=O)N(c2ccc([N+](=O)[O-])c(C(F)(F)F)c2)C1=O,,inactive,inactive,inactive,inactive,inactive,inactive,inactive,inactive,24.5 µM (active),
CCO[Si](CCCNC(N)=O)(OCC)OCC,inactive,inactive,inactive,inactive,inactive,inactive,inactive,inactive,,,
CC(=O)[C@@]1(O)CC[C@H]2[C@@H]3C[C@H](C)C4=CC(=O)C=C[C@]4(C)[C@@]3(F)[C@@H](O)C[C@@]21C,38.9 µM (active) and inactive,inactive,inactive,inactive,inactive,inactive,5.49 µM (active) and 3.01 µM (active),inactive,inactive,,
COC(=O)C(C)Oc1ccc(Oc2ncc(C(F)(F)F)cc2Cl)cc1 (stereo unspecified),,inactive,inactive,inactive,inactive,inactive,inactive,inactive,,,-25% (inactive)
COc1cc([C@H]2Oc3cc([C@H]4Oc5cc(O)cc(O)c5C(=O)[C@@H]4O)ccc3O[C@@H]2CO)ccc1O,inactive,inactive,,inactive and 21.3 µM (active),inactive,inactive and 21.3 µM (active),inactive,inactive and 15.1 µM (active),inactive and 21.3 µM (active),,
CCOC(=O)C(C)Oc1ccc(Oc2cnc3cc(Cl)ccc3n2)cc1 (stereo unspecified),20 µM (active) and 20.5 µM (active),inactive,inactive,inactive,inactive,inactive,inactive,inactive,inactive,,
CN(C)C,inactive,inactive,inactive,inactive,inactive,inactive,inactive,inactive,inactive,,
CN(C)CCCN1c2ccccc2Sc2ccc(Cl)cc21,30.9 µM (active) and 21.3 µM (active),54.9 µM (active),49 µM (active),49 µM (active) and 21.3 µM (active),34.7 µM (active) and 23.9 µM (active),38.9 µM (active) and 21.3 µM (active),,43.6 µM (active),24.5 µM (active) and 21.3 µM (active),,
C[C@]12CC[C@@H]3c4ccc(O)cc4CC[C@H]3[C@@H]1CC[C@@H]2O,,inactive,inactive,inactive,inactive,inactive,inactive,inactive,34.6 µM (active),17.3 µM (active) and 21.9 µM (active),
C1CN(SSN2CCOCC2)CCO1,inactive,,,inactive,inactive,inactive,inactive,48.5 µM (active) and inactive,,,-14.4% (inactive)
